# Results from PubChem BioAssay AID651635 (National Center for Advancing Translational Sciences (NCATS), 2012).
# Among all 400,000 compounds or so, about 1,900 (0.47%) were called active. Roughly 14% stayed inconclusive and do not appear here. The entries come from a sample that favours actives as a whole. Unmarked numbers belong to inactive results. Calls follow the shape of the dose curve; as a rule, active = well fitted cell-killing curve with a large enough effect; inconclusive = small, poorly fitted or top-dose-only effect, or effect the other way; inactive = no such curve, though single readings can be large or run the other way.
# Assay: Viability Counterscreen for Primary qHTS for Inhibitors of ATXN expression; also: nearly all actives have a fitted effect of over 40% in size
# Conditions: S2 cells (HEK-293 line with an ATXN2-luciferase reporter) viability, CellTiter-Fluor protease fluorescence, 24 h; series mostly up to 56.7 µM; activity change, negative = cytotoxicity: at the top concentration
# Description: Spinocerebellar ataxia type 2 (SCA2) is a multisystem neurodegenerative disease caused by a dominantly-acting mutation leading to expansion of a polyQ domain in the ataxin-2 protein (ATXN2). SCA2 patients develop progressive ataxia and later lose function in other neuronal systems. Prominent parkinsonian signs develop in some patients. Similar to many neurodegenerative disorders, no symptomatic or disease-modifying treatments are known.
# The primary objective of the proposed research is to identify compounds inhibiting ATXN2 expression and to test them for efficacy in SCA2 mouse models. To this end, we have developed a cell-based assay paired with an in vivo mouse model using identical luciferase expression constructs. This approach takes advantage of an ATXN2-luciferase transgene, with the luciferase gene flanked by the upstream and downstream portions of the ATXN2 gene. This primary assay was tested against the NIH Molecular Libraries Small Molecule Repository (MLSMR).
# NIH Chemical Genomics Center [NCGC]
# NIH Molecular Libraries Probe Centers Network [MLPCN]
# Assay Submitter (PI): Daniel Scoles, University of Utah
# PROTOCOL TABLE (as described by Inglese J, Shamu CE and Guy RK. 2007)
# SEQUENCE No. (e.g., 1, 2, 3, etc.); […] (e.g., Cells, Incubation, Reagent, etc.); VALUE; DESCRIPTION.
# 1; Cells; 4 uL; white, solid bottom, 1536-well Greiner assay plate.
# 2; Incubation; 2 hr; 37 degree C in 5% humidified CO2.
# 3; Compounds; 23 nL; Kalypsis pintool (Wako USA) equipped with a 1536-well pin head.
# 4; Incubation; 24 hr; 37 degree C in 5% humidified CO2.
# 5; Reagent; 1 uL; Gly-Phe-7-Amino-4-trifluoromethylcoumarin.
# 6; Incubation; 30 min; 37 degree C in 5% humidified CO2.
# 7; Detection; Fluorescence; ViewLux plate reader (PerkinElmer).
# 8; Reagent; 3 uL; SteadyGlo luciferase solution (Promega).
# 9; Incubation; 5 min; room temperature.
# 10; Detection; Luminescence; ViewLux plate reader (PerkinElmer).
# NOTES (numbers refer to Sequence numbers above)
# 1. S2 cells expressing ATXN2-luciferase reporter were suspended in phenol-red free DMEM and dispensed in assay plates using a Multidrop Combi dispenser (Thermo Fisher Scientific).
# 2. Assay plates were incubated. Evaporation was prevented by covering assay plates with metal lids containing holes to allow gas diffusion.
# 3. […] Vehicle-only plates, with DMSO being pin-transferred to columns 5-48, were inserted uniformly at the beginning and the end of each library to monitor and record any shifts in assay performance.
# 5. 125 uM Gly-Phe-7-Amino-4-trifluoromethylcoumarin (MP Biomedicals) working concentration was used at a final concentration of 25 uM.
# 7. To assess cell viability; the assay plates were read using the ViewLux high-throughput CCD imager (PerkinElmer), wherein single end-point fluorescence measurement was acquired (excitation 405/10; emission 540/25 nm).
# 8. Detection reagent SteadyGlo Luciferase (Promega) was added to the assay plate.
# 10. Luminescence is then measured on the ViewLux imager equipped with a clear emission filter using a 2 sec exposure. All screening operations were performed on a fully integrated robotic system (Kalypsys) containing one RX-130 and two RX-90 anthropomorphic robotic arms (Staubli).
# Inglese J, Shamu CE and Guy RK, Reporting data from high throughput screening of small molecule libraries, Nature Chemical Biology, 2007, 3(8): 438-441. doi.org/10.1038/nchembio0807-438.
# Potency is read from the fitted curve at half-maximal effect.
Structure (SMILES),Potency,"activity change, negative = cytotoxicity"
COc1ccc(CCN2C(=O)C(C)=C(C)C2=O)cc1OC,–,-20.2%
O=C(CN1C(=O)COc2ccc(S(=O)(=O)N3CCCCCC3)cc21)N1CCN(c2cccc(C(F)(F)F)c2)CC1,–,11.2%
CO/N=C(/C(=O)N[C@@H]1C(=O)N2C(C(=O)O)=C(Cn3nnc(C)n3)CS[C@H]12)c1csc(N)n1,–,-4.23%
C=CC[C@@H](CC(=O)N[C@@H](CO)Cc1ccccc1)C(=O)NCCOC(=O)[C@@H](CC=C)CC(=O)OC(C)(C)C,–,-17.6%
NC(=O)CSc1oc(-c2cccs2)nc1S(=O)(=O)c1ccccc1,–,-24.8%
CC1=Nn2c(nnc2-c2ccccc2)SC1,–,-25%
CCc1nc2c(OCc3ccc(F)c(F)c3)cccn2c1N(C)C(=O)c1ccco1,–,-26%
COC(=O)C1CCCCN1Cc1ccc2c(c1)CN(Cc1cc(OC)c3c(c1)OCO3)CCO2 (centres undefined),–,-12.7%
COc1cccc(NC(=O)Nc2ccc(F)cc2)c1,–,-34.2%
COc1ccc(C(N)c2csc(NC(=O)Nc3cccc(C(F)(F)F)c3)n2)cc1 (centres undefined),17.8 µM (active),–
COc1ccc(C2(Nc3cccc(F)c3)C(=O)c3ccccc3C2=O)cc1,–,-36.9%
CO[C@H]1[C@@H](O)[C@H](N)[C@@H](O[C@H]2O[C@H]([C@H](C)N)CC[C@H]2N)[C@H](O)[C@@H]1N(C)C(=O)CN,–,6.53%
C#Cc1cc(N2CCN(C(=O)c3ccoc3)CC2)n2nc(-c3cccc(Cl)c3)cc2n1,15.8 µM (active),–
Cc1ccc(-c2cnc(C(O)c3cc(Cl)cc(Cl)c3)[nH]2)cc1 (centres undefined),–,-36.4%
O=C(O)C(=Cc1ccc([N+](=O)[O-])cc1)CCc1ccccc1,–,4.26%
Cc1cc(NC(=O)C2CCC(CNS(=O)(=O)c3ccc(Br)s3)CC2)ccc1Br (centres undefined),35.5 µM (active),–
CCc1noc(C)c1C(=O)NCCN1Cc2cc(OC)ccc2OC(CC)C1 (centres undefined),–,-3.48%
CO[C@H]1[C@H](NC(=O)C(C)C)c2ccccc2C12CCN(Cc1cnc(N(C)C)s1)CC2,–,-6.13%
O=C1NC[C@H](Cc2ccc(O)cc2)N(C[C@@H]2CCCN2C[C@H](Cc2ccccc2)N2C[C@H](Cc3ccccc3)N(CC3CCCCC3)C(=O)C2=O)C1=O,–,-28.5%
COc1ccc(/C(C)=N\NC(=O)c2ccc(-c3ccccc3)cc2)c(F)c1,–,-19.8%
Cc1cc(C)c2oc(C(=O)Nc3ccc(S(=O)(=O)N4CCCCCC4)cc3)cc(=O)c2c1,–,-26.3%
COc1ccccc1C(=O)N[C@@H]1c2ccccc2C2(CCN(C(=O)c3csnn3)CC2)[C@H]1OC,–,-12.9%

Structure (SMILES),Potency,"activity change, negative = cytotoxicity"
CC(C)C(=O)NC(C)c1nnc2n1CCN(Cc1cccc3ncccc13)CC2 (centres undefined),–,-8.05%
Cc1cccc(CNC(=O)c2cnn(-c3nccc(-c4ccccc4F)n3)c2C2CC2)n1,–,-6.63%
CCC(CO)Oc1cc(NC(=O)c2ccc(Cl)cc2)c2ncn(C(C)C)c2c1 (centres undefined),–,-15.2%
CCc1ccc2c(c1)C1(NN=C(c3ccccc3)S1)C(=O)N2 (centres undefined),3.16 µM (active),–
COc1ccc(CCNC(=O)c2ccc(-n3c(C)cc4c3CCCC4)cc2)cc1OC,–,-28.8%
COC(=O)c1ccc2nc(-c3ccc(OC)c(OC)c3)c(Cc3ccccc3)n2c1,–,-38.4%
O=C(c1ccccc1)N1CCN(C(=O)c2cc3nc(-c4ccccc4)cc(C(F)(F)F)n3n2)CC1,–,-32.8%
O=C1CC(c2ccccc2)=NN1c1ccc([N+](=O)[O-])cc1,21.2 µM (active),–
COCc1c(C(=O)NC2CCCCC2)cnn1-c1nccc(-c2ccccc2OC)n1,–,1.68%
C/C(=N\NC(=O)c1ccccc1F)c1ccccn1,7.94 µM (active),–
CN(C)c1nccc(NCc2ccccc2)c1C#N,–,15.7%
CC(C)C[C@H]1CNC(=O)C(=O)N1C[C@@H]1CCCN1C[C@H](Cc1ccccc1)N1C[C@H](CC(C)C)N(CC2CCCCCC2)C(=O)C1=O,–,-13.6%
NC(N)=N/N=C/c1ccc(OCc2ccc(Cl)cc2Cl)cc1,35.5 µM (active),–
CC(C)c1cccc(C(C)C)c1Nc1cn[nH]c1,–,-36.2%
CCOC(=O)[C@]12CCCC=C1N(Cc1cccc3ccccc13)C(=O)[C@H](CC(=O)NCC13CC4CC(CC(C4)C1)C3)C2,–,-27.9%
NC(Cc1ccccc1)c1csc(Nc2cc(Oc3ccccc3)ncn2)n1 (centres undefined),31.6 µM (active),–
C=CCC[C@H](Cc1ccc(F)cc1)C(=O)OC[C@@H](NC(=O)[C@@H](CC=C)CC(=O)N[C@H](CO)Cc1ccccc1)C(C)(C)C,31.6 µM (active),–
COC(=O)c1ccc2c(c1)N(CC(=O)Nc1ccc(C)c(C)c1)C(=O)c1ccccc1S2,–,-26.8%
COc1ccc(-c2cc(NC=O)c3ncc(-c4ccccc4)n3c2)cc1OC,–,-34.1%
Cc1ccccc1-c1csc(C(O)c2cccc(Cl)c2)n1 (centres undefined),–,-18.9%
COc1ccc(NC(=O)C2CCC(CNS(=O)(=O)c3csc(C(N)=O)c3)CC2)cc1OC (centres undefined),–,4.18%
CCc1nc2c(OCc3cccc(OC)c3)cccn2c1N(C)C(=O)C(C)C,–,-8.7%
